Assay outcomes: PubChem, National Center for Advancing Translational Sciences (NCATS)
In the library only some 13% were active in any assay of this set; here they are far more common.
HCV inh: qHTS Assay for Inhibitors of Hepatitis C Virus (HCV); Potency, µM (highest dose often 41.8 µM), for inactives: top-dose activity change, negative = inhibition, actives largely listed as inhibitors; Huh7.5.1 HCVcc-Cre infection, luciferase reporter, 44 h; 3.4% of 340,000 active; active = well fitted inhibition curve with a large enough effect; inconclusive = small, poorly fitted or top-dose-only effect, or another doubt; inactive = no such curve, though single readings can be large or run the other way; note: potency is the fitted concentration of half-maximal effect; % is set by controls: 0 for no effect and ±100 for the full control effect
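Luciferase read-out (15 sec integration) after a 15 min room-temperature substrate step quantifies HCVcc-Cre infection. Cells, 1,000 per well, had compound added 4 h post-plating, then virus at ~0.5 moi, and were cultured 44 h.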
LASV entry inh: qHTS for Inhibitors of binding or entry into cells for Lassa Virus | Potency, µM (titrated, usually from 37.9 µM), for inactives: top-dose activity change, negative = inhibition, hits mostly inhibitors | AID 540256, 2011 | 1.2% of 300,000 active | Lassa virus pseudotype entry inhibition, cell reporter; calls by dose curve; tested in HEK293 cells; note: potency is the fitted concentration of half-maximal effect; % is set by controls: 0 for no effect and ±100 for the full control effect; nearly all actives have a fitted effect of over 50% in size
CHX counter: Cycloheximide Counterscreen for Small Molecule Inhibitors of Shiga Toxin | cell reporter, cycloheximide protein synthesis inhibition counterscreen | max response, % | 12% of 300,000 active | AID 2314, 2010; in the data active = max response mostly above about 13%, no sharp cut-off; inactive = mostly below about 14%; note: read at 38.3 µM for the half of the compounds with a filed dose; 0% is about no effect
MARV entry inh: qHTS for inhibitors of binding or entry into cells for Marburg Virus; Marburg virus pseudotyped entry inhibition, cell reporter; Potency, µM (doses to about 37.8 µM), for the others: top-dose activity change, negative = inhibition, usual class: inhibitors; 1.8% of 300,000 active; AID 540276, 2011; calls by dose curve; tested in HEK293 cells; note: potency is the fitted concentration of half-maximal effect; % is set by controls: 0 for no effect and ±100 for the full control effect
Shiga inhibitor: A qHTS for Small Molecule Inhibitors of Shiga Toxin. 9.2% of 290,000 active. AID 2315, 2010. Vero cells, Shiga toxin protein synthesis inhibition reporter. inhibition, % at 38.7 µM; in the data active = inhibition mostly above about 28%, no sharp cut-off; inactive = mostly below about 43%; note: 0% is about no effect
FMDV antiviral: High Throughput Screening for Foot and Mouth Disease Virus Antivirals | 1.2% of 410,000 active | Potency, µM (series often up to 57.9 µM), inactives show top-dose activity change, negative = inhibition, usual class: inhibitors | AID 1159524, 2015 | FMDV antiviral cell-based qHTS; calls by dose curve; tested in HEK293T cells; note: read-out not given here; potency is the fitted concentration of half-maximal effect; % is set by controls: 0 for no effect and ±100 for the full control effect; nearly all actives have a fitted effect of over 45% in size
Active calls of the source: *; ? = inconclusive; · = not tested or not shown; + = active, no number; ! = not confirmed by another sample; [ ] = another dose, or the depositor's remark.

SMILES	HCV inh	LASV entry inh	CHX counter	MARV entry inh	Shiga inhibitor	FMDV antiviral
C(=C\c1nnc2c3ccccc3ncn12)/c1ccccc1	?	?	51*	?	61*	-5%
N#Cc1ccc(CN2CCCC3(CCN(C(=O)c4cc(C(F)(F)F)cc(C(F)(F)F)c4)CC3)C2)cc1	·	·	·	·	·	-18%
COc1ccc(N2CCN(C(=O)c3cnn(-c4ccc(F)cc4)c3-n3cccc3)CC2)cc1	·	?	·	·	·	-22%
COC(=O)c1ccc(Nc2cc(C)nc3ccc(C)cc23)cc1	10µM*	?	-5	13µM*	-22	0%
CCOC(=O)c1cc(-c2ccccc2)n(CCC(=O)Nc2ccc(Cl)c(C(F)(F)F)c2)c1C	·	-25%[46.1 µM]	·	·	·	40µM*
COCCNC(=O)NC(=O)COC(=O)c1ccc2[nH]c3c(c2c1)CCCC3	?	?	14	?	16	-13%
COC(=O)c1ccccc1NC(=O)Nc1ccc(Cl)cn1	15%	·	12	1%[46.1 µM]	35	21%
CN(C)CCO/N=C(\c1ccc(Br)cc1)c1cccnc1	?	?	·	-3%	·	2%
O=C(/C=C/c1ccccc1)Nc1ccc(Br)cn1	-9%	·	31*	·	+	36%
CCOC(=O)c1ccc(NC(=S)N2CCSC2c2ccc(Br)cc2)cc1 (stereo not given)	?	5%	13*	7%	16	2%
Cc1ccc(C(=O)CSc2nnnn2Cc2ccccc2)cc1C	-5%	?	5	?	-2	-2%
COc1ccc(C2CCCN2C(=S)Nc2ccc(C)cc2Cl)cc1OC (stereo not given)	?	-25%[46.1 µM]	43	?	64*	23%
COc1ccc(CCN=C(N)NS(=O)(=O)c2cccs2)cc1OC	4%	0%	-2	?	37	-22%
NC(=O)c1ccc(NC(=O)C#Cc2ccccc2)cc1	?	2.2µM*	35*	4.5µM*	56*	-6%
Cc1ccc(NC(=O)c2cc(-c3ccccc3O)n[nH]2)cc1Cl	11%	16%[46.1 µM]	7	9%[46.1 µM]	18	26%
CCn1c(=NC(=O)CSC(C)=O)sc2ccccc21	?	-40%	-4	-28%[46.1 µM]	-13	0%
COc1ccccc1Oc1coc2cc(OC(=O)N3CCOCC3)ccc2c1=O	-3%	7%	1	3%	-2	16%
COc1ccc(-n2c(O)c(/C(C)=N/Nc3ccccc3)c(=O)[nH]c2=O)cc1	-7%	?	-2	?	1	-2%
CN(C(=O)Nc1ccc(Cl)cc1Cl)C1CCCC1	5%	·	18*	·	44*	7%
COc1cc(CNc2ncnc3c2ncn3[C@H]2CN(Cc3ccccc3)C[C@@H](COC(C)=O)O2)cc(OC)c1OC	·	·	·	·	·	-17%
Cn1c(SCc2cccc([N+](=O)[O-])c2)nc2c(c1=O)SCC2	?	?	-4	?	-4	28µM*
O=c1cc(-c2cccc(Br)c2)oc2cccc(O)c12	16%	·	-3	·	-7	17%
CNC(=O)c1ccc2nc(CCc3ccccc3)oc2c1	·	27%[46.1 µM]	·	·	·	35%
Cc1ccc(S(=O)(=O)NCCNS(=O)(=O)c2ccccc2Br)cc1	-9%	·	·	·	·	86%
CCSc1nnc(NC(=O)C2CCCCC2)s1	21%	?	25*	?	62*	44%
SMILES	HCV inh	LASV entry inh	CHX counter	MARV entry inh	Shiga inhibitor	FMDV antiviral
Cc1cc(C)cc(N(CC(=O)NCCSc2ccccn2)S(=O)(=O)c2ccccc2)c1	?	?	-1	?	-13	-18%
Cc1ccc(S(=O)(=O)N(C)CC(=O)O/N=C(\N)c2cccnc2)cc1	6%	0%	·	20%	·	-11%
Cc1ccc(-c2noc(C3CCN(C(=O)Nc4ccc(C#N)cc4)CC3)n2)o1	10µM*	?	-2	6%	-4	-22%
Cc1ccc(C2=Nc3ccccc3N=C(c3ccc([N+](=O)[O-])cc3)C2)c(O)c1	0%	1%	26*	-13%	166*	-18%
CC(OC(=O)C1=Cc2ccccc2OC1)C(=O)NCc1ccco1 (stereo not given)	?	·	23*	·	42	-6%
Cc1cc(-c2nc3cc(F)ccc3s2)ccc1N	?	2.2µM*	·	7.1µM*	·	-61%
CC(C)CN(C(=O)COC(=O)CSc1ccccc1F)c1c(N)n(Cc2ccccc2)c(=O)[nH]c1=O	7%	1%	·	?	·	-18%
COc1ccc(CN2CCc3nc(N4CCN(c5ccc(F)cc5)CC4)ncc3C2)c(OC)c1OC	·	?	·	·	·	20µM*
Cc1ccc(NC(=O)CSc2nc(=O)n(Cc3ccncc3)c3c2CCC3)cc1Cl	·	6%[46.1 µM]	·	·	·	-14%
CC1CN(c2ccc(NC(=S)NNCCC#N)cc2)CC(C)O1 (stereo not given)	-10%	-21%	-1	0%[46.1 µM]	11	43%
Cc1cc(C)cc(COc2ccc3c(C)c(CC(=O)O)c(=O)oc3c2C)c1	15%	26%[46.1 µM]	-3	13%[46.1 µM]	-3	-9%
O=C(NCCc1ccccc1)c1ccc(Cl)c(S(=O)(=O)N2CCOCC2)c1	?	?	24*	-2%[46.1 µM]	31	-5%
CN(C)C(CNC(=O)c1ccc2c(c1)S(=O)(=O)c1ccccc1C2=O)c1ccco1 (stereo not given)	?	·	-5	·	-20	4%
O=S(=O)(c1cccc(-c2csc(N/N=C/c3ccco3)n2)c1)N1CCOCC1	?	·	-2	·	26	28µM*
CCOC(=O)N1CCN(CC(=O)Nc2ccc(Oc3ccccc3)cc2)CC1	-17%	0.56µM*	-4	-27%	-15	?
CN(C)c1ccc(NC(=S)NC(=O)/C=C/c2ccc(Cl)cc2)cc1	1%	1%	53*	?	105*	49%
CC(=O)NC(c1ccccc1)c1nc(-c2ccc3ccccc3c2)cs1 (stereo not given)	·	·	·	·	·	-1%
COc1cccc(N(C(=O)Cn2nnc3ccccc32)C(C(=O)NCc2ccco2)c2cccnc2)c1 (stereo not given)	?	-9%	-4	-1%[46.1 µM]	-8	11%
CCc1ccc(NC(=O)COc2ccc3c(c2)OCO3)cc1	-14%	·	31*	·	42*	45%
COc1ccc(CCNC(=O)COc2cc(O)c3c(c2)OC(C)(C)CC3=O)cc1	?	·	-4	·	-3	-16%
Cc1ccc(Cc2c(-c3ccco3)nc3c4ccccc4ccn23)cc1	·	·	·	·	·	3%
CN(Cc1cnc2nc(N)nc(N)c2n1)c1ccc(C(=O)N[C@H](CCC(=O)O)C(=O)O)cc1	·	·	·	0.04µM*	·	·
CCN(CC)S(=O)(=O)c1cccc(-c2nnc(SC(C)C(=O)NCCC3=CCCCC3)o2)c1 (stereo not given)	11µM*!	?	-7	1%	-26	?
COc1ccc(OC)c(CNC(=O)CCCn2ccc3cc(S(=O)(=O)N4CCCC4)ccc32)c1	10µM*	-30%[46.1 µM]	12	·	-4	?
CC(=O)Nc1ccc(/C=C/c2nc(-c3ccccc3O)n[nH]2)cc1	?	·	48*	·	57*	25%
CCc1ccccc1NC(=O)Cn1c(=O)n(Cc2ccc(OC)cc2)c(=O)c2oc3ccccc3c21	·	7%[46.1 µM]	·	·	·	-1%
COc1ccc(CNS(=O)(=O)c2ccc(-c3cc(C(F)(F)F)on3)s2)cc1OC	·	10%[46.1 µM]	·	·	·	0%
CCC(=O)Nc1ccc(C(=O)Nc2cccnc2)cc1	-5%	?	15*	2%	37*	67%
